Laboratory results: PubChem BioAssay (NCI)
This is part of a sample that, as a whole, favours compounds with a hit. Of some 79,000 tested, about 15% had one in any assay. Values without a mark were called inactive. The source made the active and inactive calls. Rule as the data show it: active = growth inhibition above about 70%; inactive = the rest.

What was measured:
[1] = NCI Yeast Anticancer Drug Screen. Data for the rad50 strain (AID 155);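 also: 0% = growth of vehicle-only cultures of the same strain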; conditions: S. cerevisiae rad50 strain growth inhibition, hits give high values
In short: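 Relative growth inhibition (compound vs vehicle) was measured in yeast with a defined repair-gene alteration.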

[2] = NCI Yeast Anticancer Drug Screen. Data for the mec2-1 strain (AID 157); conditions: S. cerevisiae mec2-1 strain, hits give high values
In short: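 Compounds were applied to mec2-1 yeast cells. Their growth was then compared with that of vehicle-treated cultures to give growth inhibition.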

[3] = NCI Yeast Anticancer Drug Screen. Data for the sgs1 mgt1 strain (AID 161);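 also: 0% = growth of cultures given vehicle only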; conditions: S. cerevisiae sgs1 mgt1 strain, hits give high values
In short: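 Yeast cells carrying a defined DNA-repair defect were exposed to test compounds. Growth inhibition was measured relative to vehicle-treated controls.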

[4] = NCI Yeast Anticancer Drug Screen. Data for the cln2 rad14 strain (AID 165);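 also: 0% = growth equal to vehicle treated cultures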; conditions: S. cerevisiae cln2 rad14 strain, hits give high values
In short: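 Strain: cln2 rad14 yeast, altered in cell cycle control and DNA damage repair. Read-out: growth inhibition vs vehicle.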

[5] = NCI Yeast Anticancer Drug Screen. Data for the bub3 strain (AID 167); conditions: S. cerevisiae bub3 mutant strain, hits give high values
In short: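 Screening used yeast with an engineered genetic alteration affecting cell cycle control. Compound-exposed cultures were compared with vehicle cultures, and reduced growth was taken as inhibition.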

[6] = NCI Yeast Anticancer Drug Screen. Data for the mlh1 rad18 strain (AID 175); conditions: S. cerevisiae mlh1 rad18 strain growth inhibition, hits give high values
In short: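 A repair-deficient yeast strain is exposed to test compound, and growth is scored relative to vehicle-treated controls.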

[7] = at 5.0 µM (retest, dose inferred, filed as 0.5)
[8] = at 50.0 µM (retest, dose inferred, filed as 5.0)

With `CN=C(NC1CCCCC1)c1ccc(NC(=O)c2ccc(C(=O)Nc3ccc(C(=NC)NC4CCCCC4)cc3)cc2)cc1` the growth inhibition [1, 7] was 0%, the growth inhibition [1, 8] was 81% (active) and the growth inhibition ([1]; at 50.0 µM) was 69.5%. For the same compound, the growth inhibition [2, 7] was 2%, the growth inhibition [2, 8] was 59% and the growth inhibition ([2]; at 50.0 µM) was 24%. For the same compound, the growth inhibition [3, 7] was 6%, the growth inhibition [3, 8] was 96% (active) and the growth inhibition ([3]; at 50.0 µM) was 85.5% (active). For the same compound, the growth inhibition [4, 7] was 6%, the growth inhibition [4, 8] was 65% and the growth inhibition ([4]; at 50.0 µM) was 92% (active). For the same compound, the growth inhibition [5, 7] was -1%, the growth inhibition [5, 8] was 74% (active) and the growth inhibition ([5]; at 50.0 µM) was 33.7%. For the same compound, the growth inhibition [6, 7] was -1%, the growth inhibition [6, 8] was 99% (active) and the growth inhibition ([6]; at 50.0 µM) was 94.8% (active).

For `Cc1c(N=Nc2ccccc2Cl)c(-c2ccccc2)nn1C(=S)S`, the growth inhibition [1, 7] was 16%, the growth inhibition [1, 8] was 90% (active) and the growth inhibition ([1]; at 50.0 µM) was 96.2% (active). For the same compound, the growth inhibition [2, 7] was -1%, the growth inhibition [2, 8] was 91% (active) and the growth inhibition ([2]; at 50.0 µM) was 98.2% (active). For the same compound, the growth inhibition [3, 7] was 4%, the growth inhibition [3, 8] was 95% (active) and the growth inhibition ([3]; at 50.0 µM) was 97.8% (active). For the same compound, the growth inhibition [4, 7] was -2%, the growth inhibition [4, 8] was 92% (active) and the growth inhibition ([4]; at 50.0 µM) was 97.3% (active). The growth inhibition [5, 7] was -3%, the growth inhibition [5, 8] was 85% (active) and the growth inhibition ([5]; at 50.0 µM) was 97.3% (active). For the same compound, the growth inhibition [6, 7] was -2%, the growth inhibition [6, 8] was 93% (active) and the growth inhibition ([6]; at 50.0 µM) was 97.8% (active).

For `OC(CCN1CCOCC1)(c1cccc(Cl)c1)C1CCCCC1` (configuration not stated), the growth inhibition [1, 7] was 3%, the growth inhibition [1, 8] was 45% and the growth inhibition ([1]; at 50.0 µM) was 72.1% (active). It also gave a growth inhibition [2, 7] of 1%, a growth inhibition [2, 8] of 19% and a growth inhibition ([2]; at 50.0 µM) of -0.6%. The growth inhibition [3, 7] was 0%, the growth inhibition [3, 8] was 73% (active) and the growth inhibition ([3]; at 50.0 µM) was 45.7%. The growth inhibition [4, 7] was 2%, the growth inhibition [4, 8] was 40% and the growth inhibition ([4]; at 50.0 µM) was -26.9%. For the same compound, the growth inhibition [5, 7] was 2%, the growth inhibition [5, 8] was 68% and the growth inhibition ([5]; at 50.0 µM) was 75.4% (active). The growth inhibition [6, 7] was 2%, the growth inhibition [6, 8] was 58% and the growth inhibition ([6]; at 50.0 µM) was 40.8%.

For `COc1ccc(C(=O)NCCN2CCN3Cc4[nH]c5ccccc5c4CC3C2)cc1` (configuration not stated), the growth inhibition [1, 7] was -1%, the growth inhibition [1, 8] was 3% and the growth inhibition ([1]; at 50.0 µM) was 1.65%. For the same compound, the growth inhibition [2, 7] was -2%, the growth inhibition [2, 8] was -5% and the growth inhibition ([2]; at 50.0 µM) was 1.85%. For the same compound, the growth inhibition [3, 7] was -8%, the growth inhibition [3, 8] was 8% and the growth inhibition ([3]; at 50.0 µM) was -6.4%. It also gave a growth inhibition [4, 7] of -5%, a growth inhibition [4, 8] of -2% and a growth inhibition ([4]; at 50.0 µM) of -17.6%. The growth inhibition [5, 7] was -5%, the growth inhibition [5, 8] was 1% and the growth inhibition ([5]; at 50.0 µM) was -5.05%. For the same compound, the growth inhibition [6, 7] was -11%, the growth inhibition [6, 8] was -3% and the growth inhibition ([6]; at 50.0 µM) was 11.7%.

In the case of `ClC(Cl)(Cl)C1=CC2c3ccccc3C1c1ccccc12`, the growth inhibition [1, 7] was -14%, the growth inhibition [1, 8] was 91% (active) and the growth inhibition ([1]; at 50.0 µM) was 89.7% (active). The growth inhibition [2, 7] was 0%, the growth inhibition [2, 8] was 91% (active) and the growth inhibition ([2]; at 50.0 µM) was 21.6%. The growth inhibition [3, 7] was -7%, the growth inhibition [3, 8] was 91% (active) and the growth inhibition ([3]; at 50.0 µM) was 87.8% (active). For the same compound, the growth inhibition [4, 7] was -3%, the growth inhibition [4, 8] was 90% (active) and the growth inhibition ([4]; at 50.0 µM) was 22.8%. For the same compound, the growth inhibition [5, 7] was -9%, the growth inhibition [5, 8] was 92% (active) and the growth inhibition ([5]; at 50.0 µM) was 28.7%. The growth inhibition [6, 7] was -6%, the growth inhibition [6, 8] was 92% (active) and the growth inhibition ([6]; at 50.0 µM) was 89.5% (active).

For `CCN(CC)CC(O)c1ccc(/C=C/c2ccc(Cl)cc2)cc1` (configuration not stated), the growth inhibition [1, 7] was 12%, the growth inhibition [1, 8] was 95% (active) and the growth inhibition ([1]; at 50.0 µM) was 98.1% (active). The growth inhibition [2, 7] was 6%, the growth inhibition [2, 8] was 97% (active) and the growth inhibition ([2]; at 50.0 µM) was 98% (active). For the same compound, the growth inhibition [3, 7] was 8%, the growth inhibition [3, 8] was 98% (active) and the growth inhibition ([3]; at 50.0 µM) was 58.5%. For the same compound, the growth inhibition [4, 7] was 12%, the growth inhibition [4, 8] was 97% (active) and the growth inhibition ([4]; at 50.0 µM) was 98.7% (active). For the same compound, the growth inhibition [5, 7] was 17%, the growth inhibition [5, 8] was 96% (active) and the growth inhibition ([5]; at 50.0 µM) was 98.6% (active). For the same compound, the growth inhibition [6, 7] was 15%, the growth inhibition [6, 8] was 97% (active) and the growth inhibition ([6]; at 50.0 µM) was 98.4% (active).

For `COc1cc(NCc2ccc3nc(-c4ccccc4)c(N)nc3c2)cc(OC)c1OC`, the growth inhibition [1, 7] was 7%, the growth inhibition [1, 8] was -19% and the growth inhibition ([1]; at 50.0 µM) was -8.3%. For the same compound, the growth inhibition [2, 7] was -1%, the growth inhibition [2, 8] was -12% and the growth inhibition ([2]; at 50.0 µM) was -9.45%. The growth inhibition [3, 7] was -3%, the growth inhibition [3, 8] was 7% and the growth inhibition ([3]; at 50.0 µM) was 50%. The growth inhibition [4, 7] was 5%, the growth inhibition [4, 8] was 3% and the growth inhibition ([4]; at 50.0 µM) was 16.6%. It also gave a growth inhibition [5, 7] of 8%, a growth inhibition [5, 8] of -10% and a growth inhibition ([5]; at 50.0 µM) of 37.2%. The growth inhibition [6, 7] was -16%, the growth inhibition [6, 8] was 5% and the growth inhibition ([6]; at 50.0 µM) was 70.3% (active).

In the case of `O=C(CBr)N1c2ccccc2S(=O)(=O)c2ccc3ccccc3c21`, the growth inhibition [1, 7] was 36%, the growth inhibition [1, 8] was 97% (active) and the growth inhibition ([1]; at 50.0 µM) was 79.5% (active). The growth inhibition [2, 7] was 49%, the growth inhibition [2, 8] was 98% (active) and the growth inhibition ([2]; at 50.0 µM) was 87% (active). For the same compound, the growth inhibition [3, 7] was 66%, the growth inhibition [3, 8] was 98% (active) and the growth inhibition ([3]; at 50.0 µM) was 81.2% (active). For the same compound, the growth inhibition [4, 7] was 36%, the growth inhibition [4, 8] was 96% (active) and the growth inhibition ([4]; at 50.0 µM) was 64.5%. The growth inhibition [5, 7] was 79% (active), the growth inhibition [5, 8] was 97% (active) and the growth inhibition ([5]; at 50.0 µM) was 76.5% (active). The growth inhibition [6, 7] was 79% (active), the growth inhibition [6, 8] was 97% (active) and the growth inhibition ([6]; at 50.0 µM) was 89.8% (active).

With `CCCCCCCCCCCC(O)CN1CCOCC1` (configuration not stated) the growth inhibition [1, 7] was 49%, the growth inhibition [1, 8] was 1% and the growth inhibition ([1]; at 50.0 µM) was 98.4% (active). The growth inhibition [2, 7] was 46%, the growth inhibition [2, 8] was 9% and the growth inhibition ([2]; at 50.0 µM) was 97.5% (active). The growth inhibition [3, 7] was 49%, the growth inhibition [3, 8] was -2% and the growth inhibition ([3]; at 50.0 µM) was 43.8%. The growth inhibition [4, 7] was 46%, the growth inhibition [4, 8] was 8% and the growth inhibition ([4]; at 50.0 µM) was 91.5% (active). The growth inhibition [5, 7] was 57%, the growth inhibition [5, 8] was 31% and the growth inhibition ([5]; at 50.0 µM) was 98.8% (active). For the same compound, the growth inhibition [6, 7] was 43%, the growth inhibition [6, 8] was 4% and the growth inhibition ([6]; at 50.0 µM) was 94% (active).
